According to ChEMBL document CHEMBL3433997, “St. Jude Leishmania screening dataset” (2016):

Experiments:
Format in all cases: functional
[1] = target: Solute carrier family 2, facilitated glucose transporter member 1 (Homo sapiens) (UniProt P11166); experiment: ST_JUDE_LEISH: Cytotoxicity at 2uM final concentration against transgenic Leishmania Mexicana promastigotes LmGLUT1 that are glucose transport deficient and complemented with the human glucose transporter GLUT1. Activity is measured by DNA content using SYBR green in vitro
Sequence of Solute carrier family 2, facilitated glucose transporter member 1 (Homo sapiens) (P11166 whole entry): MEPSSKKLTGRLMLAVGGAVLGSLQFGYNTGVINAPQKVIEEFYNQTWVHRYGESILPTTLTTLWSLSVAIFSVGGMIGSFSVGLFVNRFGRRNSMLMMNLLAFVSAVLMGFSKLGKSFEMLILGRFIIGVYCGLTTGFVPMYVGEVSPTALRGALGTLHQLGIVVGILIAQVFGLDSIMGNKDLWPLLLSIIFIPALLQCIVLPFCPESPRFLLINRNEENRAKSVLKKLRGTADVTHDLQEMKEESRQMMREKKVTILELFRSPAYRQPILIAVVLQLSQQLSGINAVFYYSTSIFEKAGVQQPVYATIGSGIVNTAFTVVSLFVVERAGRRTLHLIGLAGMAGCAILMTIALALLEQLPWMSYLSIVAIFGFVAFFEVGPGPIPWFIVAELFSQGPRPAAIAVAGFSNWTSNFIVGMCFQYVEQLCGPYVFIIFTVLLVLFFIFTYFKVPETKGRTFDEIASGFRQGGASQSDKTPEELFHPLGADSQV

[2] = target: Hexose transporter 1 (Plasmodium falciparum) (UniProt O97467); experiment: ST_JUDE_LEISH: Cytotoxicity at 2uM final concentration against transgenic Leishmania Mexicana promastigotes LmPfHT that are glucose transport deficient and complemented with the Plasmodium falciparum hexose transporter. Activity is measured by DNA content using SYBR green in vitro
[3] = target: Glucose transporter (Leishmania mexicana) (UniProt O61059); experiment: ST_JUDE_LEISH: Cytotoxicity at 2uM final concentration against transgenic Leishmania Mexicana promastigotes LmGT2 that are glucose transport deficient and complemented with the L. Mexicana glucose transporter 2. Activity is measured by DNA content using SYBR green in vitro

Row | SMILES | inhibition [1] [%] | inhibition [2] [%] | inhibition [3] [%]
1 | c1cc(CN2CCc3ccccc3CC2)cc(-c2c[nH]c3nc(NC4CCCC4)ncc23)c1 | -0.02 | -0.68 | 0.91
2 | C=CCC1OC(=O)c2cc(OC)cc(OC)c21 (stereo unspecified) | 89.1 | 84.4 | 86.9
3 | COc1c(C2CCN(CCCCNC(=O)c3ccc(-c4ccc(Cl)cc4)c(OCCN(C)C)c3)CC2)ccc2c1CCCC2 | 9.22 | 14.4 | 18.8
4 | COc1ccc(NC(=O)Nc2ccc(-c3ccccc3)cc2Cl)cc1N1CCN(C)CC1 | 12 | 11.8 | 3.58
5 | Cc1cc(=NN=Cc2ccc(F)cc2)c2cc(C(F)(F)F)ccc2[nH]1 | 2.35 | 2.57 | 0.92
6 | O=C(Nc1ccc(-c2ccccc2)cc1)Nc1cccc(Cn2cnc(N3CCCNCC3)cc2=O)c1 | 5.12 | 4.17 | 4.86
7 | N=c1n(Cc2ccccc2)c2ccccc2n1CC(O)c1ccc(Cl)c(Cl)c1 (stereo unspecified) | -0.72 | 1.71 | 1.3
8 | CCCC(=O)Nc1ccc(OCCCN(Cc2cccc(C(F)(F)F)c2)c2ccc(C#N)c(C(F)(F)F)c2)cc1 | 2.19 | 2.43 | 1.64
9 | COc1cc2ccccc2c(OC)c1CNCCCCCCNCc1c(OC)cc2ccccc2c1OC | 11.1 | 7.88 | 12.4
10 | c1ccc(C(c2ccccc2)N2CCC(NCc3ccc(OCCCN4CCCCC4)cc3)CC2)cc1 | 8.52 | 11.3 | 10.7
11 | CC(C)N1CCN(C(CN2CCN(CCCOc3ccccc3-c3ccccc3)CC2)c2ccc(F)cc2)CC1 (stereo unspecified) | 6.32 | 5.02 | 5.95
12 | COc1ccc(-c2ncnc(C(F)(F)F)c2-c2ccc(Cl)cc2)c(O)c1 | 3.19 | 3.07 | 2.96
